According to PMC11062922 (Nature Chemical Biology, 2023):

test system: PRKCA; set-up: species or system human, MV4-11 + K-562 + COLO205 + SK-N-BE2 + OVCAR-8; conditions: read-out: apparent Kd; compound concentrations:100 nM and 1000 nM (sheet 'Samples'); n = 1

Row | SMILES | potency estimated from few doses [nM]
1 | COc1ccc(C[C@@H](CN)NC(=O)c2cc(Br)c(-c3ccnc4[nH]ccc34)s2)cc1.COc1ccc(C[C@@H](CN)NC(=O)c2cc(Br)c(-c3ccnc4[nH]ccc34)s2)cc1.Cl.Cl [GSK1389063A] | 2340
2 | Cl.Cn1cc(C2=C(c3cn(CCCN)c4ccccc34)C(=O)NC2=O)c2ccccc21 [RO0317549-002] | 117
3 | CCn1c(-c2nonc2N)nc2cncc(CNC3CCNCC3)c21 [SB-747651A] | 197

test system: PRKCD; set-up: species or system human, MV4-11 + K-562 + COLO205 + SK-N-BE2 + OVCAR-8; conditions: read-out: apparent Kd; compound concentrations:100 nM and 1000 nM (sheet 'Samples'); n = 1

Row | SMILES | potency estimated from few doses [nM]
4 | COc1ccc(C[C@@H](CN)NC(=O)c2cc(Br)c(-c3ccnc4[nH]ccc34)s2)cc1.COc1ccc(C[C@@H](CN)NC(=O)c2cc(Br)c(-c3ccnc4[nH]ccc34)s2)cc1.Cl.Cl [GSK1389063A] | 1750
5 | Cl.Cn1cc(C2=C(c3cn(CCCN)c4ccccc34)C(=O)NC2=O)c2ccccc21 [RO0317549-002] | 93.3
6 | CCn1c(-c2nonc2N)nc2cncc(CNC3CCNCC3)c21 [SB-747651A] | 632

test system: PRKG1; set-up: species or system human, MV4-11 + K-562 + COLO205 + SK-N-BE2 + OVCAR-8; conditions: read-out: apparent Kd; compound concentrations:100 nM and 1000 nM (sheet 'Samples'); n = 1

Row | SMILES | potency estimated from few doses [nM]
7 | COc1ccc(C[C@@H](CN)NC(=O)c2cc(Br)c(-c3ccnc4[nH]ccc34)s2)cc1.COc1ccc(C[C@@H](CN)NC(=O)c2cc(Br)c(-c3ccnc4[nH]ccc34)s2)cc1.Cl.Cl [GSK1389063A] | 27.3
8 | Cl.Cl.NC[C@H](Cc1ccc(C(F)(F)F)cc1)NC(=O)c1cc(Br)c(-c2ccnc3[nH]ccc23)s1.NC[C@H](Cc1ccc(C(F)(F)F)cc1)NC(=O)c1cc(Br)c(-c2ccnc3[nH]ccc23)s1 [GSK1487252A] | 30.2
9 | CCn1c(-c2nonc2N)nc2cncc(CNC3CCNCC3)c21 [SB-747651A] | 702

test system: ROCK2; set-up: species or system human, MV4-11 + K-562 + COLO205 + SK-N-BE2 + OVCAR-8; conditions: read-out: apparent Kd; compound concentrations:100 nM and 1000 nM (sheet 'Samples'); n = 1

Row | SMILES | potency estimated from few doses [nM]
10 | COc1ccc(C[C@@H](CN)NC(=O)c2cc(Br)c(-c3ccnc4[nH]ccc34)s2)cc1.COc1ccc(C[C@@H](CN)NC(=O)c2cc(Br)c(-c3ccnc4[nH]ccc34)s2)cc1.Cl.Cl [GSK1389063A] | 21.5
11 | Cl.Cl.NC[C@H](Cc1ccc(C(F)(F)F)cc1)NC(=O)c1cc(Br)c(-c2ccnc3[nH]ccc23)s1.NC[C@H](Cc1ccc(C(F)(F)F)cc1)NC(=O)c1cc(Br)c(-c2ccnc3[nH]ccc23)s1 [GSK1487252A] | 180
12 | CCn1c(-c2nonc2N)nc2cncc(CNC3CCNCC3)c21 [SB-747651A] | 36.2

test system: RPS6KB1; set-up: species or system human, MV4-11 + K-562 + COLO205 + SK-N-BE2 + OVCAR-8; conditions: read-out: apparent Kd; compound concentrations:100 nM and 1000 nM (sheet 'Samples'); n = 1

Row | SMILES | potency estimated from few doses [nM]
13 | COc1ccc(C[C@@H](CN)NC(=O)c2cc(Br)c(-c3ccnc4[nH]ccc34)s2)cc1.COc1ccc(C[C@@H](CN)NC(=O)c2cc(Br)c(-c3ccnc4[nH]ccc34)s2)cc1.Cl.Cl [GSK1389063A] | 130
14 | Cl.Cl.NC[C@H](Cc1ccc(C(F)(F)F)cc1)NC(=O)c1cc(Br)c(-c2ccnc3[nH]ccc23)s1.NC[C@H](Cc1ccc(C(F)(F)F)cc1)NC(=O)c1cc(Br)c(-c2ccnc3[nH]ccc23)s1 [GSK1487252A] | 461
15 | Cl.Cn1cc(C2=C(c3cn(CCCN)c4ccccc34)C(=O)NC2=O)c2ccccc21 [RO0317549-002] | 1180
16 | CCn1c(-c2nonc2N)nc2cncc(CNC3CCNCC3)c21 [SB-747651A] | 22.2
